Assays:
[1] = test system: Human papillomavirus type 1a protein E7 (residues 44-93); assay: HPV1a E7 fragment binders on microarrays, primary screen, biochemical, small-molecule microarray, residues 44-93, 635 nm fluorescence (AID 1108); conditions: small-molecule microarray binding, fluorescence 635 nm; higher = more signal;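 note: E7 fragment applied at 1 µg/mL in TBST for 1 h at 4 C; score combines spot fluorescence with its signal to noise ratio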
[2] = modulators of HCV replicon luciferase signal, primary screen, HCV replication inhibitor project, Huh7 cells, luciferase reporter (AID 1109); conditions: 48 h, higher = more signal;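 note: huh7 hepatoma cells harbouring a luciferase neomycin HCV replicon reporter; luciferase luminescence as measure of HCV replicon replication; test concentration not given here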
[3] = target: Left-right determination factor 2 (Homo sapiens) (UniProt O00292); assay: LEFTY2 binders on small-molecule microarrays, primary screen, biochemical, small-molecule microarray, 635 nm fluorescence scan (AID 1110); conditions: LEFTY2 binding, higher = more signal
Left-right determination factor 2 (Homo sapiens), sequence (O00292 whole entry, looked up): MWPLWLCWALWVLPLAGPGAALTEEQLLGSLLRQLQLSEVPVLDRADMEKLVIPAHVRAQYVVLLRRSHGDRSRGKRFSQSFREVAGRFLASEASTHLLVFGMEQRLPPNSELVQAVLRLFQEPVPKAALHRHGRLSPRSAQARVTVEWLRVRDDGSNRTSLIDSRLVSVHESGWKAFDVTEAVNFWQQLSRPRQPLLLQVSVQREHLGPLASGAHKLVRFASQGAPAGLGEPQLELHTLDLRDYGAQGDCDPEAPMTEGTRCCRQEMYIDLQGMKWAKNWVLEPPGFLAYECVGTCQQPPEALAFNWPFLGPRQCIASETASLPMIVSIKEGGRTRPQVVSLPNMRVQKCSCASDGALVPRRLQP

[4] = target: Calmodulin-1 (Homo sapiens) (UniProt P0DP23); assay: CALM1 binders on microarrays, EGTA buffer, profiling panel, biochemical, small-molecule microarray, Cy5-labelled CALM1 (AID 1111); conditions: Cy5-CALM1 binding fluorescence, higher = more signal;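 note: labelled calmodulin applied in Tris saline Tween buffer holding calcium plus EGTA and DTT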
[5] = target: Calmodulin-1 (Homo sapiens) (UniProt P0DP23); assay: calcium-bound CALM1 binders on microarrays, profiling panel, artefact control for SMM control-protein annotation, biochemical, small-molecule microarray, Cy5-labelled CALM1, plus calcium (AID 1112); conditions: Cy5-CALM1 binding fluorescence, higher = more signal;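 note: score merges spot fluorescence with signal to noise from triplicate slides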
[6] = small-molecule microarray binders of probe aWnt5a, primary screen, biochemical, biotinylated probe, 635/667 nm fluorescence (AID 1113); conditions: higher = more signal;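 note: score merges 667 nm fluorescence intensity with signal-to-noise per printed feature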
[7] = small-molecule microarray binders of probe aShh, primary screen, biochemical, biotinylated probe, 635/667 nm fluorescence (AID 1114); conditions: higher = more signal;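 note: probe is biotin-labelled aShh protein from a stem cell growth factor screen; measures binding of labelled protein to compounds printed on the slide; score merges feature fluorescence at 667 nm with signal-to-noise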
[8] = small-molecule microarray binders of probe aNog, primary screen, biochemical, biotinylated probe, 635/667 nm fluorescence (AID 1115); conditions: higher = more signal;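 note: probe is biotinylated aNog protein used at 0.15 µg/mL for 1 h at 4 C; z-score combines 667 nm fluorescence of each spot with its signal to noise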
[9] = target: Torsin-1A-interacting protein 1 (Homo sapiens) (UniProt Q5JTV8); assay: LAP1 binders from COS7 cell lysate, primary screen, small-molecule microarray, 635/667 nm fluorescence (AID 1116); conditions: COS7-hLAP1 lysate binding, 635 nm fluorescence, higher = more signal
Torsin-1A-interacting protein 1 (Homo sapiens), sequence (Q5JTV8 whole entry, looked up): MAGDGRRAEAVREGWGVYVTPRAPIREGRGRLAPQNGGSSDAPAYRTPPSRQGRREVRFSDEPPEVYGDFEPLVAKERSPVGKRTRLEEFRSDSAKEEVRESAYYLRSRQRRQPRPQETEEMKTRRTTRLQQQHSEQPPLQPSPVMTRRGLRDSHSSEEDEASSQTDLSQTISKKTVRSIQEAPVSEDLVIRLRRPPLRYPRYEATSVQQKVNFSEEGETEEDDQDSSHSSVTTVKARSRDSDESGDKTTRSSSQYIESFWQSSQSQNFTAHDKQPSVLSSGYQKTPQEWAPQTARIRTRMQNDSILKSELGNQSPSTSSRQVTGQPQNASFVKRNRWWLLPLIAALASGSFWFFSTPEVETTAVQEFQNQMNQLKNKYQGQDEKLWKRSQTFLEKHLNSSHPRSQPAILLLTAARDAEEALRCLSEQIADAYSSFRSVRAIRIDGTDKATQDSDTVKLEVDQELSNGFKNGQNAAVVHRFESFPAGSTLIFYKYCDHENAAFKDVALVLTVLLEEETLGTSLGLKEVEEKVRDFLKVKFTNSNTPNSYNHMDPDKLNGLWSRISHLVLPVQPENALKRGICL

[10] = target: Alpha-bungarotoxin (Bungarus multicinctus) (UniProt P60615); assay: alpha-bungarotoxin binders on microarray, profiling panel, artefact control for SMM control protein annotation, biochemical, small-molecule microarray, Alexa647 label, 635/667 nm fluorescence (AID 1117); conditions: alpha-BTX-A647 binding fluorescence, higher = more signal
Alpha-bungarotoxin (Bungarus multicinctus), sequence (P60615 whole entry, looked up): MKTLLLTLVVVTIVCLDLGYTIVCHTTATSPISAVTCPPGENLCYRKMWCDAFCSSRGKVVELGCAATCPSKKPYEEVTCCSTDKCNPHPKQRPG

Row | SMILES | composite z-score [1] | z-score [2] | composite z-score [3] | composite z-score [4] | composite z-score [5] | composite z-score [6] | composite z-score [7] | composite z-score [8] | composite z-score [9] | composite z-score [10]
1 | CCN(CC)c1ccc(N2CC=CC34O[C@@H]5C=CCCOC(=O)C5[C@H]3C(=O)N(CCCCCCO)[C@@H]4C2=O)cc1 (stereo not given in full) | -0.873 | 0.234 | -0.395 | -0.235 | 0.307 | -0.096 | -0.26 | -0.229 | 1.33 | -0.419
2 | C=CCC(OC(C)=O)[C@@H]1[C@@H](N(Cc2ccc(-c3ccccc3)cc2)C(=O)c2ccc(-c3ccccc3)cc2)c2cc(OCCCO)ccc2N1C(=O)Cc1ccc2ccccc2c1 (stereo not given in full) | 0.422 | -0.4 | 0.0959 | 0.436 | 0.704 | -0.0566 | -0.345 | 0.221 | 0.359 | 0.0054
3 | C=C(C(=O)CC[C@@H](OC(=O)c1cccnc1)c1ccccc1OCCO)C(C)C | -0.139 | -2.35 | 0.373 | -0.948 | -0.895 | -0.0643 | -0.0977 | -0.247 | 1.85 | 0.593
4 | C=C[C@@H](COC(=O)OC(C)(C)C)N(Cc1ccc(OC)cc1)S(=O)(=O)c1ccc(Br)cc1 | 1.28 | -0.987 | 0.537 | -0.042 | -0.439 | -0.0977 | 0.0121 | -0.326 | 0.173 | 0.268
5 | Cc1ccc(S[C@]2(C(=O)NC3CC3)CC(=O)N(Cc3ccccc3)[C@@H]2c2ccc(CO)cc2I)cc1 | 0.477 | -1.9 | -1.2 | -0.351 | -0.149 | -0.0221 | -0.0794 | 0.503 | -0.0172 | -0.734
6 | CCCCCN1CC=CC23O[C@@H]4/C=C\CCC(C)OC(=O)C4[C@H]2C(=O)N(C(C)CO)[C@@H]3C1=O (stereo not given in full) | 0.67 | -0.862 | -0.441 | -0.213 | -1.04 | -0.175 | -0.282 | -0.17 | -0.537 | -0.453
7 | CCCC[C@H]1OB(O)C[C@H]2C1=C(COC)C[C@H]1C(=O)N(C)C(=O)[C@H]12 | 0.343 | -0.918 | 0.358 | 0.223 | -0.596 | -0.152 | -0.0626 | -0.0496 | -0.321 | 1.16
8 | CO[C@H]1O[C@H](CO)[C@@H](OC(=O)Nc2cccc(F)c2)[C@H](OC(=O)Nc2ccccc2)[C@@H]1OC(=O)Nc1ccccc1 | 1.26 | -3.23 | 0.071 | 0.471 | -0.365 | 0.0257 | 0.365 | 0.883 | 0.642 | 0.0941
9 | NC(=O)NCC#Cc1ccc2c(c1)[C@]1(C(=O)N2)[C@H](c2ccccc2OCCO)N2[C@H](c3ccccc3)[C@H](c3ccccc3)OC(=O)[C@H]2[C@@H]1C(=O)Nc1nc2ccccc2s1 | 1.36 | -0.809 | 0.0464 | 0.873 | 0.745 | -0.0944 | -0.266 | 0.448 | 0.286 | 1.29
10 | CC(C)C(O)C1C=CC2C(=O)NC(=O)C2N1Nc1ccc(Cl)cc1Cl (stereo not given) | -0.898 | -0.88 | -0.226 | 1.5 | 1.23 | -0.0944 | -0.296 | 0.0266 | 1.91 | 0.712
11 | COc1ccc(-c2cc3c(c(-c4ccc(Oc5ccccc5)cc4)n2)[Si](C(C)C)(C(C)C)OC3)cn1 | -0.419 | -1.15 | -0.123 | -0.266 | 0.211 | -0.206 | -0.0553 | -0.224 | -0.286 | 0.199
12 | C=CCN1C(=O)[C@@]2(CC=C)N=C(c3ccc(OCCCO)cc3)O[C@H]2c2ccccc21 | 1.41 | -2.48 | 0.984 | 3.11 | 0.0457 | 0.026 | -0.0886 | 0.808 | 1.62 | 0.951
13 | O=C1C2C=CC(C(O)c3cccc4ccccc34)N(Nc3ccccc3F)C2C(=O)N1c1ccccc1 (stereo not given) | 1.45 | -0.69 | 0.264 | 1.84 | 0.895 | 0.0554 | 0.14 | 0.737 | 1.4 | 2.15
14 | NC(=O)[C@@H]1[C@H]2C(=O)O[C@H](c3ccccc3)[C@H](c3ccccc3)N2[C@H](c2ccc(O)cc2)[C@@]12C(=O)Nc1ccccc12 | 0.812 | -1.1 | -2.27 | -0.395 | -0.127 | -0.127 | -0.0553 | 0.264 | -1.02 | -0.674
15 | C=CC[C@@]12N=C(c3ccc(OCCCO)cc3)O[C@@H]1c1ccccc1N(C)C2=O | 1.16 | -1.56 | 0.0838 | 0.422 | -0.206 | 0.14 | 0.547 | -0.621 | -0.0062 | 1.21
16 | CC(C)C(=C=CC[C@H](O)c1ccc(OCCO)cc1)CCO | 1.39 | -0.119 | 0.131 | 0.219 | -0.729 | -0.0107 | 0.163 | 0.508 | 0.828 | 0.663
17 | COc1cccc(-c2cccc(=O)o2)c1 | -1.17 | 0.473 | 0.361 | -0.753 | -0.454 | 0.153 | 0.475 | 0.192 | 0.628 | 0.141
18 | O=C(c1ccccc1)N1Cc2ccccc2C[C@@]2(COC(c3ccc(OCCCO)cc3)=N2)C1=O | 1.4 | -1.25 | 0.252 | 1.32 | 0.566 | -0.0512 | 0.184 | -0.486 | 1.31 | 1.83
19 | CC(C)NC(=O)[C@@H]1c2ccccc2C(=O)N(C2Cc3ccccc3C2)[C@H]1c1ccc(CO)cc1 | 1.41 | -1.31 | 0.25 | 0.344 | -0.225 | 0.0142 | -0.366 | -0.449 | 0.724 | 0.399
20 | CC(C)N1C(=O)c2ccccc2[C@](C)(C(=O)NCCN2CCOCC2)[C@@H]1c1ccc(CO)cc1 | 0.416 | -0.366 | -1.03 | -0.454 | 0.23 | -0.139 | -0.206 | -0.213 | 0.143 | 0.0722
21 | O=C(c1ccccc1)N1C(=O)[C@]2(COC(c3ccc(OCCCO)cc3)=N2)Cc2ccccc21 | 1.04 | -1.14 | 0.448 | 1.8 | 0.106 | -0.0303 | -0.321 | 1.13 | 1.84 | 2.29
22 | CCc1cccc(NC(=O)O[C@H]2[C@H](OC(=O)Nc3ccccc3-c3ccccc3)[C@@H](OC(=O)Nc3ccccc3-c3ccccc3)[C@@H](OC)O[C@@H]2CO)c1 | 1.52 | -3.79 | 0.3 | 1.71 | -0.0011 | 0.0839 | 0.432 | 0.572 | 1.47 | 1.53
23 | COc1cc2c(cc1OC)CN(C(=O)[C@@H]1[C@H]3C(=O)O[C@H](c4ccccc4)[C@H](c4ccccc4)N3[C@H](c3ccccc3OCCO)[C@@]13C(=O)Nc1ccc(C#CCCO)cc13)CC2 | 1.35 | -2.36 | 0.268 | 1.16 | 0.104 | -0.133 | 0.292 | 1.16 | 2.22 | 1.49
24 | C=C(CC1([C@@H](NP(=O)(c2ccccc2)c2ccccc2)[C@H]2C[C@@H]2CCCC)CC1)c1ccccc1 | 1.23 | -0.776 | -0.0117 | 1.19 | 1.15 | 0.186 | 0.257 | 0.0585 | 1.17 | 0.598
25 | CN(C)CCCCCCNC(=O)[C@H]1C[C@H]2C(=O)N3CCC[C@H]3C(=O)N2[C@H]1c1ccc(O)cc1 | 1.12 | 1.42 | 1.44 | -1.17 | -2.33 | -0.0598 | 0.178 | 0.0459 | 1.29 | 0.73
26 | COCCOC(=O)N1C(=O)[C@@]2(c3cc(C#Cc4ccc(OC)cc4)ccc31)[C@H](c1ccccc1OCCO)N1[C@H](c3ccccc3)[C@H](c3ccccc3)OC(=O)[C@H]1[C@@H]2C(=O)NC[C@H](O)c1ccccc1 | 1.44 | -2.03 | 0.46 | 1.03 | 0.427 | -0.0445 | 0.0469 | 0.407 | 0.819 | 1.86
